Gal4-VP16 FLuc = counter-screen for ROR gamma inhibitors: Gal4-VP16 reporter; Drosophila S2 Gal4-VP16 UAS-luciferase, luminescence, 20 h; 310,000 compounds, 3.5% hits; AID 2546; Potency, µM (titrated, usually from 53.6 µM), without a hit: top-dose activity, negative = inhibition, usual class: inhibitors;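 also: Gal4-VP16 expression switched on by copper sulfate through the metallothionein promoter; potency is read from the fitted curve at half-maximal effect; nearly all actives have a fitted effect of over 50% in size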
ELG1 DNA repair = ELG1-dependent DNA repair inhibition | HEK293T ELG1-luciferase reporter, luminescence, 16 h; DNA damage induced by 5-fluorouridine | Potency, µM (titrated, usually from 46.1 µM), for the others: at the highest dose activity change, negative = inhibition, actives largely listed as inhibitors | 330,000 compounds, 2.3% hits | AID 504467; also: potency is read from the fitted curve at half-maximal effect; nearly all actives have a fitted effect of over 55% in size
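Step one: seed 2,000 cells per well. Step two: pin-transfer compound or DMSO alongside 5-fluorouridine. Step three: incubate 16 hr, 37 °C, 5% CO2. Step four: add ONE-Glo, wait 30 min, read luminescence.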
IL1B secr inh = blocks inflammasome-driven IL-1 beta release | 360,000 compounds, 4.7% hits | AID 743279 | activity change, % at 57.5 µM | THP-1 LPS/ATP IL-1B secretion, AlphaLISA, 16 h; hits give low values; in the data active = activity change below about -50%; inconclusive = mostly about -30% to -49%
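Secreted IL-1B measured by AlphaLISA bead assay after 16 h compound exposure of THP-1 cells; compounds (final up to 57.5 uM) added 1 h before LPS (250 ng/mL) and ATP (1.25 mM) stimulation; lower signal means less secretion.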
DT40 TDP1 CPT = growth inhibition of DT40 Tdp1-/-;hTDP1 cells with camptothecin (screen for TDP1 inhibitors). chicken DT40 Tdp1-/-;hTDP1 cells + 20 nM CPT, ATP luminescence, 48 h. AID 686979. 420,000 compounds, 12% hits. Potency, µM (titrated, usually from 46.2 µM), for inactives: top-dose activity change, negative = growth inhibition, most hits filed as inhibitors; also: potency is read from the fitted curve at half-maximal effect; nearly all actives have a fitted effect of over 55% in size
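Chicken DT40 Tdp1-/- cells complemented with human TDP1, 400 cells/well, exposed to compounds plus 20 nM camptothecin for at least 48 h at 37 C; viability read as ATP content by CellTiter-Glo luminescence.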
DT40 TDP1 no CPT = qHTS for Inhibitors of human tyrosyl-DNA phosphodiesterase 1 (TDP1): qHTS in cells in absence of CPT; DT40 Tdp1-/- hTDP1 cells, no CPT, ATP luminescence, 48 h; Potency, µM (doses to about 46.2 µM), inactives show top-dose activity change, negative = growth inhibition, hits mostly inhibitors; 420,000 compounds, 15% hits; also: potency is read from the fitted curve at half-maximal effect; nearly all actives have a fitted effect of over 55% in size
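Luminescent ATP content (CellTiter-Glo) served as the growth readout. Knockout chicken DT40 cells expressing human TDP1 were exposed to compounds without camptothecin for a minimum 48 hr at 37 °C.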
RORgamma inh = blocks mouse ROR gamma transcriptional activity; Potency, µM (titrated, usually from 53.6 µM), inactives show at the top dose activity change, negative = inhibition, hits mostly inhibitors; 310,000 compounds, 5.4% hits; AID 2551; Drosophila S2 Gal4-RORgamma UAS-luciferase reporter, 20 h; P51450; also: potency is read from the fitted curve at half-maximal effect; nearly all actives have a fitted effect of over 60% in size
Target sequence (P51450 whole entry, looked up, the tested form may be a part): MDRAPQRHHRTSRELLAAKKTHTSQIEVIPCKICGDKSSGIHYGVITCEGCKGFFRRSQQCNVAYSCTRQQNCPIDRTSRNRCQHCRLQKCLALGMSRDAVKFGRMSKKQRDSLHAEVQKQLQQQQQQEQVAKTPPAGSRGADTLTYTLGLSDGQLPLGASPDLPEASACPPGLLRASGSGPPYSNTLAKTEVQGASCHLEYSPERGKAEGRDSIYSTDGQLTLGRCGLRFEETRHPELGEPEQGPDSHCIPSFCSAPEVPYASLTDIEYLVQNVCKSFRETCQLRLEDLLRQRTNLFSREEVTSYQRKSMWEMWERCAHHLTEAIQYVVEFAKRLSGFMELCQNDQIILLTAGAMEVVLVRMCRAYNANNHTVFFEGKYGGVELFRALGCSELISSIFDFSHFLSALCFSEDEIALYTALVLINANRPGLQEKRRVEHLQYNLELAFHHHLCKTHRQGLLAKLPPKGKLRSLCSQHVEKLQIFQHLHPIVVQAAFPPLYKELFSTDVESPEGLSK
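Read-out: Photinus luciferase luminescence; inhibitors lower reporter signal. Insect Schneider cells with Gal4-ROR gamma fusion under metallothionein promoter, UAS reporter; 700 uM final copper sulfate induction, 20 hr, ambient temperature.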
* marks the source's active call; other numbers are inactive results; ? = inconclusive; . = not tested or not shown; ! = a repeat was not active; [ ] = dose if it differs, or a comment. Sampled rows, rich in hits. Any-hit rate of the full collection: about 21%. Unless noted, calls follow the shape of the dose curve; as a rule, active = well fitted curve in the direction sought with a large enough effect; inconclusive = small, poorly fitted or top-dose-only effect, or another doubt; inactive = no such curve, though single readings can be large; an effect the other way counts as inactive or inconclusive. % is scaled to controls: 0 for no effect and ±100 for the full control effect.

SMILES	Gal4-VP16 FLuc	ELG1 DNA repair	IL1B secr inh	DT40 TDP1 CPT	DT40 TDP1 no CPT	RORgamma inh
Cc1c(Cl)cccc1NC(=O)CN1C(=O)COc2ccc(S(=O)(=O)N3CCOCC3)cc21	.	.	.	-3%	-13%	.
CCc1ccc(OCC(=O)N/N=C(\C)c2ccc(-n3ccnc3)cc2)cc1	-14%	-11%	-21	?	16µM*	?
Cc1cccc(N2CCN(C(=O)/C=C/c3cccs3)CC2C)c1 (stereo unspecified)	-3%	?	-11	?	15µM*	31%
COC(=O)[C@@H]1Cc2c([nH]c3ccccc23)C(C)N1C(=O)c1ccccc1 (stereo partly specified)	4%	12µM*	0	?	?	14%
O=C(/C=C/c1cccc([N+](=O)[O-])c1)OCC1CCCO1 (stereo unspecified)	-4%	-3%	-16	0%	25%	-2%
CCc1noc(-c2ccc(N3CCC(C)CC3)c([N+](=O)[O-])c2)n1	.	.	.	18µM*	?	.
CCCCN(Cc1ccccc1)S(=O)(=O)c1c(N)n(C)c(=O)n(C)c1=O	2%	-3%	7	-4%	0%	5%
Oc1ccc(C[C@H]2CNC(=S)N2C[C@H]2CCCN2C[C@H](Cc2ccccc2)N2C[C@H](Cc3ccccc3)N(CC3CCCCC3)C2=S)cc1	.	.	-1	?	13µM*	.
Cc1cccc(NC(=O)CCCN2C(=O)C(c3ccccc3)Oc3cccnc32)c1C (stereo unspecified)	2%	-5%	-8	?	?	-3%
Cc1n[nH]c(=S)n(/N=C/c2ccccn2)c1=O	-7%	1%	19	?	-28%	-8%
CCOc1ccc(CCNC(=O)CS(=O)Cc2nc(-c3ccc(C)cc3)oc2C)cc1OCC (stereo unspecified)	-9%	?	7	16µM*!	?	18%
Cc1ccc(C)c(N(CC(=O)NC2CCCCC2)C(=O)CNC(=O)c2ccco2)c1	2%	0%	33	3%	-7%	9%
O=C(C[n+]1ccccc1)N1c2ccccc2Sc2ccccc21	-4%	4%	-18	?	?	-3%
COc1ccc(NS(=O)(=O)c2ccc(S(=O)(=O)N3CCOCC3)cc2)cc1	-2%	?	3	?	16µM*	16%
O=C(Nc1nc(-c2cccc3ccccc23)cs1)c1ccc2c(c1)S(=O)(=O)c1ccccc1C2=O	6%	?	22	18µM*	9.2µM*	10%
Cc1cc(C)cc(OCCCn2c(CCNC(=O)C3CCCCC3)nc3ccccc32)c1	.	.	.	12µM*	15µM*	.
O=C(NC(=O)N1CCN(c2cccc(Cl)c2)CC1)c1ccc(Cl)cc1	?	4%	-29	?	?	16µM*
Cc1cc(NC(=O)c2ccc3[nH]c(C)c(C)c3c2)ccn1	-7%	6%	-58*	21µM*	26µM*	22%
Cc1ccc(-c2nnc3c4ccccc4c(-c4ccccc4)nn23)cc1	.	.	.	2%	-15%	.
COCCn1c(COc2ccc(OC)cc2)nc2ccccc21	4%	?	-11	?	?	-29%
Cc1cc(C)n(-c2nc3ccccc3c(=O)n2OCc2ccc(Cl)cc2)n1	?	-16%	36	?	?	10µM*
Cn1cc(S(=O)(=O)N2CCOCC2)cc1C(=O)Nc1cccc(C#N)c1	.	.	.	1%	2%	.
COc1ccc(C(=O)NCC(c2cccnc2)N2CCN(c3ccccc3OC)CC2)cc1 (stereo unspecified)	.	.	.	18µM*	12µM*	.
CNc1ccc(C=O)cc1Br	.	.	.	-6%	-23%	.
O=C(CN1C(=O)NC(Cc2c[nH]c3ccccc23)C1=O)NCCc1ccccc1 (stereo unspecified)	-1%	4%	-27	-4%	-15%	-6%
SMILES	Gal4-VP16 FLuc	ELG1 DNA repair	IL1B secr inh	DT40 TDP1 CPT	DT40 TDP1 no CPT	RORgamma inh
C/C(=N\NC(=O)c1nnn(-c2nonc2N)c1-c1ccc2c(c1)OCO2)c1ccc(C)cc1	-11%	0%	11	?	-1%	8%
C#CCCCO/N=C1/[C@H]2O[C@@H]2[C@@H](O)[C@H]2[C@H]1CCn1c(=O)n(Cc3cc4c(cc3Cl)OCO4)c(=O)n12	-3%[10 µM]	.	.	.	.	-15%[10 µM]
O=C1NC[C@@H](CCCCN2C[C@H](Cc3ccccc3)N(CCc3ccc(O)cc3)C(=O)C2=O)N(CC2CCCCC2)C1=O	.	.	-10	-11%	-3%	.
COC(=O)Nc1nc2ccc(S(=O)c3ccccc3)cc2[nH]1 (stereo unspecified)	0%	.	.	?	8.4µM*	26%
Cc1ccc(-n2nc(C(=O)N3CCN(c4cccc(C(F)(F)F)c4)CC3)c(=O)n(C)c2=O)cc1	.	.	.	?	18µM*	.
Cc1cccc2cc(CN(CC3CCCO3)C(=O)c3ccccc3F)c(N(C)C)nc12 (stereo unspecified)	.	.	.	-1%[9.04 µM]	-15%	.
CCOC(=O)c1c(NC(=O)CSc2nnc(-c3ccccc3C)n2C)sc(C(C)=O)c1C	2%	?	?	18µM*	12µM*	8%
Cc1ccccc1-c1ccc2ncnc(N3CCNCC3)c2c1	-2%	.	.	-28%	-10%	-10%
COc1ccc(SCCCn2c(=O)c3c(ncn3C)n(C)c2=O)cc1	0%	-1%	7	?	?	32%
Cc1ccc2nc(SCC(=O)N3c4ccccc4CC3C)c(C)cc2c1 (stereo unspecified)	-1%	-26%	-11	23µM*	15µM*	-2%
CCn1c(=N)c(C(=O)NCc2ccccc2)cc2c(=O)n3cccc(C)c3nc21	.	.	.	-17%	-27%	.
COc1ccc(S(=O)(=O)N(C)Cc2ccc3c(c2)OCCO3)cc1	.	11%	-20	-7%	?	.
COc1ccccc1-c1oc2ccccc2c(=O)c1O	1%	.	.	?	?	20µM*
CNC(=O)c1cc(Nc2nnc(-c3ccc(O)cc3)c3ccccc23)ccc1OC	-21%	-4%	-59*	16µM*!	?	-37%
CNC(=O)c1ccc(Nc2nnc(-c3ccc(O)cc3)c3ccccc23)cc1	-6%	?	-8	-22%	?	17%
CC(C)(C)OC(=O)NCCc1nnc(SCc2ccc(Cl)cc2Cl)o1	4%	-19%	8	?	?	37%
CCCC(=O)N1CCC1(C)C(=O)Nc1cc(OC)c(OC)c(OC)c1 (stereo unspecified)	.	.	-13	-16%	-13%	.
COc1cccc(C2=CC(=O)C(C(C)(C)C)N2C(C)(C)C)c1 (stereo unspecified)	.	.	16	?	21µM*	.
COc1ccc(-c2ccccc2)cc1NC(=O)[C@@H]1O[C@H](CO)[C@H](O)[C@H](O)[C@H]1O	.	.	-6	6%	0%	.
